Calls of active or inactive are those of the source.

The subject of test [1] is PRMT1 (protein arginine N-methyltransferase 1). Kind of test: small molecules binding arginine methyltransferase PRMT1 – biochemical, small-molecule microarray, 635 nm fluorescence, primary screen (AID 1088).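 Further: binding of Prmt1 protein to compounds spotted on small-molecule microarray slides.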 Particulars: higher = more signal.
The nature of test [2]: growth effects on S. cerevisiae YJM789 – YJM789 clinical isolate, OD600, 24 h, basal, primary screen (AID 1089).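 Further: growth of clinical yeast isolate S. cerevisiae YJM 789 seeded 1000 cells per well; test concentration not given here.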 The conditions noted are these: higher = more signal, called active from +8 up or from −8 down.
The nature of test [3]: S. pombe growth modifiers, basal conditions – strain 972, OD600, 24 h, no modulator, primary screen (AID 1090).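 Further: basal condition with compound alone and no growth modifier present; test concentration not given here.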 The conditions noted are these: S. pombe 972 growth, higher = more signal, called active from +8 up or from −8 down.
Test [4] can be described thus: budding yeast growth modifiers under rapamycin – strain BY4716, OD600, 96 h, primary screen (AID 1091). Further: test concentration not given here. The conditions noted are these: S. cerevisiae BY4716 + rapamycin, higher = more signal, called active from +8 up or from −8 down.
The target in test [5] is Torsin-1A-interacting protein 2 (Homo sapiens) (UniProt Q8NFQ8). Kind of test: small molecules binding lysate-expressed LULL1 – cell lysate, human LULL1 lysate, 635/667 nm fluorescence, primary screen (AID 1092).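 Further: probe is lysate of COS7 cells overexpressing human LULL1; score merges per-feature 667 nm fluorescence with signal-to-noise.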 Particulars: small-molecule microarray, hLULL1 lysate binding, 635 nm fluorescence; higher = more signal.
Sequence of Torsin-1A-interacting protein 2 (Homo sapiens) (Q8NFQ8 whole entry, looked up): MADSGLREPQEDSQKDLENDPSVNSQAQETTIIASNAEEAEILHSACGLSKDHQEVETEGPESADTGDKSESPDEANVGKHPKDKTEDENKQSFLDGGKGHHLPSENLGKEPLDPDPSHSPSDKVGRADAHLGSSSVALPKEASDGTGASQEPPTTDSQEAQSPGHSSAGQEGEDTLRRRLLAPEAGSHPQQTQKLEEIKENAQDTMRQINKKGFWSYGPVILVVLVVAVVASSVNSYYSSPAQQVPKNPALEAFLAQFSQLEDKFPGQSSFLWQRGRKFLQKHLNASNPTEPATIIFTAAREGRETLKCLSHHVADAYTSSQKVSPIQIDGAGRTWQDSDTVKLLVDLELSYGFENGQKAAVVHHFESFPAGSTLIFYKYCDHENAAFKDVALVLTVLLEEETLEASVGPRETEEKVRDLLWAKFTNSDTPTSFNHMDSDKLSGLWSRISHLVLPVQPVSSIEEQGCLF
The nature of test [6]: optical density change of DRC41 E. coli – strain DRC41, OD650, 24 h, E. coli filamentation project, primary screen (AID 1093).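 Further: MC1000 strain lacking acrAB efflux and sulA so SOS filamentation is blocked; test concentration not given here.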 The conditions noted are these: E. coli DRC41 growth, higher = more signal, called active from +8 up or from −8 down.
Test [7] in a line: probe aLefty2 binding to arrayed compounds – biochemical, biotinylated probe, 635/667 nm fluorescence, primary screen (AID 1094).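 Further: score merges spot fluorescence near 667 nm with spot signal-to-noise ratio.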 The conditions noted are these: small-molecule microarray, higher = more signal.
The test system of test [8] is Noggin (protein binding on small-molecule microarray). Kind of test: small molecules binding Noggin protein – biochemical, 635/667 nm fluorescence, primary screen (AID 1095).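 Further: score merges 667 nm feature fluorescence with signal to noise over triplicate slides.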 The conditions noted are these: 635 nm fluorescence, higher = more signal.
The target of test [9] is Neurogenic locus notch homolog protein 3 (Homo sapiens) (UniProt Q9UM47). Kind of test: small molecules binding NOTCH3 protein – biochemical, 635/667 nm fluorescence, primary screen (AID 1096). Particulars: small-molecule microarray, 635 nm fluorescence, higher = more signal.
Sequence of Neurogenic locus notch homolog protein 3 (Homo sapiens) (Q9UM47 whole entry, looked up): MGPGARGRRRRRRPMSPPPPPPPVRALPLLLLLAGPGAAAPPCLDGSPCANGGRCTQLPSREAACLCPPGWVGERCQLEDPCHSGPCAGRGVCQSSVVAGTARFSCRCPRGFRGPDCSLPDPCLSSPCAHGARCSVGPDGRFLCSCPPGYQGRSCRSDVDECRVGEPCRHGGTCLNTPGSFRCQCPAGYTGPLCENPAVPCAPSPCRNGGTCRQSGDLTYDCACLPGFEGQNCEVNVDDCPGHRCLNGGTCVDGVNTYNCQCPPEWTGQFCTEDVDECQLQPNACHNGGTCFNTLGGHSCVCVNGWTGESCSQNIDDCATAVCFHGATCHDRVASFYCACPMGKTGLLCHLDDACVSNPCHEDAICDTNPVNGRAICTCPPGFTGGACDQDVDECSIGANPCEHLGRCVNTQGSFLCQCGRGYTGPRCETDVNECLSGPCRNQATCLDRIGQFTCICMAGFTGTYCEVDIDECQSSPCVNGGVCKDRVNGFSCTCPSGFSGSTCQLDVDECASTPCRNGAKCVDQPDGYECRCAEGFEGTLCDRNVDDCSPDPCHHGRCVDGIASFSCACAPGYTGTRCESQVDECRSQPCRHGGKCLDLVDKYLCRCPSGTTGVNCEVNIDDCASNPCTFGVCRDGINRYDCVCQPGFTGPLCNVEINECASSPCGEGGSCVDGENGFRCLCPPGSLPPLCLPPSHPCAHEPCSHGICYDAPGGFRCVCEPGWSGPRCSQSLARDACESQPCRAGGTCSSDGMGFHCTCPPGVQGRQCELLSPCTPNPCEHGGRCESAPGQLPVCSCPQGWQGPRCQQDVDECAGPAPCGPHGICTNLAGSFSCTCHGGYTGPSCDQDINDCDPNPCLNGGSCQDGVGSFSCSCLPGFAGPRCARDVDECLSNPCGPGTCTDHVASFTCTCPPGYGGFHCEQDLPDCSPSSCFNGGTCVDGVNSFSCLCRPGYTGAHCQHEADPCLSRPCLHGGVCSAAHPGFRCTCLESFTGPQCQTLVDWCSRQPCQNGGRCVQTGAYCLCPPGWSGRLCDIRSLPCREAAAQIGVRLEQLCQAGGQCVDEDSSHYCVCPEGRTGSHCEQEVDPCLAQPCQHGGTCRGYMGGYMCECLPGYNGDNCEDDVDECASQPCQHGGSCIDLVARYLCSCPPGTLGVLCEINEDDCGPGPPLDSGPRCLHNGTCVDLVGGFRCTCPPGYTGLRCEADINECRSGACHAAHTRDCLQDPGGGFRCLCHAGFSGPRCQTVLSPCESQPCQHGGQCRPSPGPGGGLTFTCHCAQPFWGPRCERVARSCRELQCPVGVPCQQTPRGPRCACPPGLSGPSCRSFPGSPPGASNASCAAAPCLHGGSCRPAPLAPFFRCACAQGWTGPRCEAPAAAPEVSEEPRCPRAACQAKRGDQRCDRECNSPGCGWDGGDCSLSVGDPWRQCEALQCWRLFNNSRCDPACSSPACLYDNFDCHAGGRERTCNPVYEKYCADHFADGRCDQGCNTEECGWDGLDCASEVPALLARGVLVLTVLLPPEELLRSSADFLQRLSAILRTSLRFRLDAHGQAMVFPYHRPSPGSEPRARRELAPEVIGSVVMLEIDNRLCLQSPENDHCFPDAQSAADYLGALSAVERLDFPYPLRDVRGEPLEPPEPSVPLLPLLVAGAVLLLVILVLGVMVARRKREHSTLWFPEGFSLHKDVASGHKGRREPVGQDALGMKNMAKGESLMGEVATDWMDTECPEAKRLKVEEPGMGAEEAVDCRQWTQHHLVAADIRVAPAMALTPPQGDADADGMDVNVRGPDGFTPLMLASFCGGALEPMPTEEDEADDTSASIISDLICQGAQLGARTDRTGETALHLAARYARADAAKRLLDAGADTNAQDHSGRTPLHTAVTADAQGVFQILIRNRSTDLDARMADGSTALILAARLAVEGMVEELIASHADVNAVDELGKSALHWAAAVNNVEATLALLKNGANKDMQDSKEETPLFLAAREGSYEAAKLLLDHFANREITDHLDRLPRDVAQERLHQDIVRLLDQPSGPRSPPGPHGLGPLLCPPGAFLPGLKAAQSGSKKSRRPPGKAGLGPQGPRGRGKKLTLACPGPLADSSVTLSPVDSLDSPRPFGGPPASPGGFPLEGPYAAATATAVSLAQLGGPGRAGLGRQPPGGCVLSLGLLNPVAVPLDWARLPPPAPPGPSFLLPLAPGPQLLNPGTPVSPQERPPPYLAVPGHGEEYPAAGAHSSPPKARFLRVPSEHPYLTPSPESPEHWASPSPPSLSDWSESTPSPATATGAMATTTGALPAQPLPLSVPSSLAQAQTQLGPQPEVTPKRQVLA
Test [10] in a line: probe aEGFR binding to arrayed compounds – biochemical, biotinylated probe, 635/667 nm fluorescence, primary screen (AID 1097).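 Further: probe is a biotinylated anti-EGFR antibody binding compounds printed on slides; score combines fluorescence near 667 nm and signal to noise of each spot.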 Particulars: small-molecule microarray, higher = more signal.

`CN(C)CCCCCCNC(=O)[C@@H]1C[C@@H]2C(=O)N[C@@H](CCCCN)C(=O)N2[C@@H]1c1cccc(OCCO)c1`: the composite z-score in test [1] is 1.55; in test [5], 4.63; in test [7], 1.65; in [8], 1.8; in [9], 1.02; in test [10], 1.02. Besides, the z-score in test [2] is -5.46 (inactive); in test [3] it was -5.83 (inactive); in test [4], -1.3 (inactive); in test [6], 0.0508 (inactive).
On to `C=CCNC(=O)[C@H]1[C@@H]2C(=O)O[C@@H](c3ccccc3)[C@@H](c3ccccc3)N2[C@@H](c2ccc(OCCO)cc2)[C@]12C(=O)Nc1ccc(C#CC3=CCCCC3)cc12`, for which the composite z-score is 1.55 in [1]; 2.89 in test [5]; -0.109 in [7]; 0.673 in test [8]; 1.15 in test [9]; -0.147 in test [10]. Also, the z-score in [2] was 2.28 (inactive); in [3] it was 1.46 (inactive); in test [4], 4.72 (inactive); in [6], 1.53 (inactive).
Take `C=CCN1C(=O)[C@@]2(O[C@@H](CCO)[C@H]([Si](C)(C)c3ccc(OC)cc3)[C@H]2C)c2cc(NC(=O)c3ccc(OC)cc3)ccc21`: the composite z-score in [1] was 1.54; in test [5], 0.821; in test [7] it was -0.0977; in test [8] it was 1.37; in [9], 0.861; in test [10], -0.159. The z-score in test [2] is 0.411 (inactive); in test [3] it was -2.29 (inactive); in test [4], 1.02 (inactive); in [6] it was 0.702 (inactive).
On to `C#CCNC(=O)[C@H](Cc1ccccc1)NC(=O)CCC(=O)O`, for which the composite z-score in [1] was -1.17; in [5], -0.906; in test [7] it was -0.198; in test [8], -0.88; in test [9], -0.502; in test [10] it was -0.238. Besides, the z-score is -0.136 (inactive) in [2], 0.396 (inactive) in test [3], 0.0017 (inactive) in [4] and -0.361 (inactive) in test [6].
For `CCOC(=O)[C@H]1C/C=C/C[C@H](C(=O)OCC)C(=O)O[C@H]2[C@@H](OC)O[C@H](CO)[C@@H](OC(=O)Nc3cccc(F)c3)[C@@H]2OC1=O`, the composite z-score in test [1] is 1.11; in test [5], 2.94; in [7], -0.162; in [8], 0.719; in test [9] it was 1.02; in [10], -0.2. The z-score in test [2] is 1.52 (inactive); in test [3] it was 0.268 (inactive); in test [4] it was 22.2 (active); in test [6], -0.168 (inactive).
In the case of `COCCOC(=O)N1C(=O)[C@@]2(c3cc(C#Cc4ccc(OC)cc4)ccc31)[C@H](c1ccccc1OCCO)N1[C@H](c3ccccc3)[C@H](c3ccccc3)OC(=O)[C@H]1[C@@H]2C(=O)N1CCN(c2ncccn2)CC1`, the composite z-score is 1.35 in test [1]; 2.22 in test [5]; -0.115 in test [7]; 0.936 in test [8]; 0.836 in [9]; -0.058 in [10]. Moreover, the z-score was 3.34 (inactive) in test [2], 1.95 (inactive) in [3], 7.23 (inactive) in [4] and 0.579 (inactive) in [6].
As to `C=CCOC(=O)[C@H]1[C@@H]2C(=O)O[C@@H](c3ccccc3)[C@@H](c3ccccc3)N2[C@@H](c2ccc(OCCOC(=O)[C@@H]3C[C@@H]4C(=O)N[C@@H](CCCCN(C)C)C(=O)N4[C@@H]3c3ccc(O)cc3)cc2)[C@]12C(=O)Nc1ccc(I)cc12`, the composite z-score in [1] is 1.46; in test [5], 2.77; in [7] it was -0.0823; in [8] it was 1.51; in test [9] it was 1.05; in test [10], 0.0752. The z-score is 1.36 (inactive) in [2], -1.09 (inactive) in [3], 1.52 (inactive) in [4] and -1.34 (inactive) in test [6].
With `CC(C)(C)OC(=O)CC[C@@]1(C(=O)NCC(O)CO)N=C(c2ccc(OCCCO)cc2)O[C@@H]1c1ccccc1N=[N+]=[N-]` (stereo not given in full), the composite z-score turned out to be 1.54 in test [1]; 3.76 in [5]; 0.247 in [7]; 1.04 in [8]; 0.626 in test [9]; 0.0773 in test [10]. For the same compound, the z-score in test [2] was 1.17 (inactive); in test [3], -1.74 (inactive); in test [4] it was 4.99 (inactive); in test [6] it was 1.26 (inactive).
As to `COCCOC(=O)N1C(=O)[C@@]2(c3ccccc31)[C@H](c1ccc(O)cc1)N1[C@H](c3ccccc3)[C@H](c3ccccc3)OC(=O)[C@H]1[C@@H]2C(=O)NC[C@H](O)c1ccccc1`, the composite z-score in [1] was 1.51; in [5], 2.98; in test [7], -0.23; in test [8], 0.399; in [9] it was 0.669; in test [10], -0.165. Also, the z-score in test [2] was 0.385 (inactive); in test [3] it was -0.238 (inactive); in [4], 2.73 (inactive); in test [6] it was 0.505 (inactive).
Turning to `COc1cc2c(cc1OC)CN(C(=O)[C@@H]1[C@H]3C(=O)O[C@H](c4ccccc4)[C@H](c4ccccc4)N3[C@H](c3ccc(O)cc3)[C@@]13C(=O)Nc1ccc(C#CC4(O)CCCCCC4)cc13)CC2`, the composite z-score in test [1] was 1.55; in test [5], 3.46; in [7] it was -0.232; in [8], 1.59; in test [9], 1.08; in [10], 0.0685. For the same compound, the z-score in test [2] is 0.739 (inactive); in [3], -0.0727 (inactive); in [4], 0.257 (inactive); in test [6] it was 0.395 (inactive).
As for `CN1C(=O)C2C=CC(C(O)C3=C[C@H]4C[C@@H](C3)C4(C)C)N(Nc3ccccc3)C2C1=O` (stereo not given in full), the composite z-score was 0.965 in test [1]; 2.46 in [5]; 0.161 in [7]; 0.305 in test [8]; 1.14 in test [9]; -0.0065 in test [10]. The z-score is 0.443 (inactive) in test [2], 0.192 (inactive) in test [3], 1.31 (inactive) in test [4] and 0.0208 (inactive) in test [6].
`O=C1c2ccccc2[C@](Cc2ccccc2I)(C(=O)NC2CC2)[C@H](c2ccc(CO)cc2)N1Cc1ccccc1`: the composite z-score in test [1] is 0.735; in [5], 2.86; in [7], -0.0741; in test [8] it was 0.133; in [9], 0.566; in [10], -0.0681. In addition, the z-score is -0.835 (inactive) in test [2], -0.388 (inactive) in [3], -1.15 (inactive) in [4] and 0.192 (inactive) in test [6].
On to `C=C(CCCC)C(=O)CC[C@H](OC(C)=O)c1cccc(OCCO)c1`, for which the composite z-score in test [1] was 0.554; in test [5], -0.348; in test [7], -0.215; in test [8] it was -0.848; in test [9], -0.216; in test [10], -0.363. The z-score was 0.292 (inactive) in test [2], -1.84 (inactive) in test [3], -0.303 (inactive) in [4] and 0.787 (inactive) in test [6].
In the case of `[N-]=[N+]=NCc1ccccc1[C@H]1OC(c2ccc(OCCCO)cc2)=N[C@@]1(Cc1ccccc1)C(=O)NCc1ccccc1`, the composite z-score in test [1] amounted to 1.48; in test [5], 2.86; in [7] it was 0.151; in [8] it was 0.177; in test [9], 1.12; in [10], 0.411. In addition, the z-score in [2] was -1.9 (inactive); in [3], -0.0354 (inactive); in [4], 6.58 (inactive); in [6] it was 0.84 (inactive).
